In experiment [1] the test system is CLZ3 (HCA2 human fibroblast dual HR-NHEJ reporter). As to the kind of experiment: NHEJ repair efficiency (GFP+ cells) relative to control (log10 fold); higher = more non-homologous end joining. Particulars: 5 µM; doxycycline 0.5 ug/mL.
Experiment [2] shares this test system. As to the kind of experiment: HR repair efficiency (tdTomato+ cells) relative to control (log10 fold); higher = more homologous recombination. Particulars: 5 µM; doxycycline 0.5 ug/mL.
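For HR repair efficiency (tdTomato+ cells) relative to control in this document: compound given one day before doxycycline, which switches on I-SceI endonuclease expression to create double-strand breaks within the integrated reporter.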
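For NHEJ repair efficiency (GFP+ cells) relative to control in this document: compound given one day ahead of doxycycline, which switches on I-SceI endonuclease to cut the chromosomally integrated reporter and create DSBs.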

Consider `C=C(C)[C@@H]1CC[C@]2(C)[C@H](CC=C3[C@@H]4[C@@H](C)[C@H](C)CC[C@]4(C)CC[C@]32C)[C@@]1(C)CCC(=O)O` [Roburic acid], for which the “NHEJ repair efficiency (log10)” value in experiment [1] was found to be 0.15. Moreover, the “HR repair efficiency (log10)” value in experiment [2] was 0.128.

On to `C[C@@H]1O[C@@H](O[C@H]2[C@H](OC(=O)[C@]34CCC(C)(C)C[C@H]3C3=CC[C@@H]5[C@@]6(C)C[C@H](O)[C@H](O[C@@H]7O[C@H](CO)[C@@H](O)[C@H](O)[C@H]7O)C(CO)(CO)[C@@H]6CC[C@@]5(C)[C@]3(C)C[C@H]4O)OC[C@H](O)[C@@H]2O)[C@H](O)[C@H](O)[C@H]1O[C@@H]1OC[C@@H](O)[C@H](O[C@@H]2OC[C@](O)(CO)[C@H]2O)[C@H]1O` [Platycodin D], for which the “NHEJ repair efficiency (log10)” value in experiment [1] is -0.142. The “HR repair efficiency (log10)” value in experiment [2] is -0.287.

As to `CC1(C)O[C@H]2CC(=O)OC[C@]23[C@H]2CC[C@@]4(C)[C@H](c5ccoc5)OC(=O)[C@H]5O[C@]54[C@]2(C)C(=O)C[C@@H]13` [Limonin], the “NHEJ repair efficiency (log10)” value in experiment [1] is 0.0392. Besides, in experiment [2], the “HR repair efficiency (log10)” value is -0.00925.

As for `CC(=O)S[C@@H]1CC2=CC(=O)CC[C@]2(C)[C@H]2CC[C@@]3(C)[C@@H](CC[C@@]34CCC(=O)O4)[C@H]12` [Spironolactone], the “NHEJ repair efficiency (log10)” value in experiment [1] was found to be 0.15. Moreover, the “HR repair efficiency (log10)” value in experiment [2] was -0.0059.

As to `O=C1C[C@@H](c2ccccc2)Oc2cc(O)cc(O)c21` [Pinocembrin], the “NHEJ repair efficiency (log10)” value in experiment [1] was determined as 0.123. Besides, in experiment [2], the “HR repair efficiency (log10)” value is 0.0891.

Take `CN1Cc2c(ccc3c2OCO3)[C@@]2(C)[C@@H](O)Cc3cc4c(cc3[C@@H]12)OCO4` [Corynoline]: the “NHEJ repair efficiency (log10)” value in experiment [1] was -0.128. In addition, the “HR repair efficiency (log10)” value in experiment [2] is -0.201.

As for `C[C@H]1[C@H](C)CC[C@]2(C(=O)O[C@@H]3O[C@H](CO[C@@H]4O[C@H](CO)[C@@H](O[C@@H]5O[C@@H](C)[C@H](O)[C@@H](O)[C@H]5O)[C@H](O)[C@H]4O)[C@@H](O)[C@H](O)[C@H]3O)CC[C@]3(C)C(=CC[C@@H]4[C@@]5(C)C[C@@H](O)[C@H](O)[C@@](C)(CO)[C@@H]5[C@H](O)C[C@]43C)[C@H]12` [Madecassoside], the “NHEJ repair efficiency (log10)” value in experiment [1] was 0.0946. In addition, the “HR repair efficiency (log10)” value in experiment [2] was 0.19.

Consider `CC(/C=C/C=C(\C)C(=O)O[C@@H]1O[C@H](CO)[C@@H](O)[C@H](O)[C@H]1O)=C\C=C\C=C(C)\C=C\C=C(/C)C(=O)O[C@@H]1O[C@H](CO[C@@H]2O[C@H](CO)[C@@H](O)[C@H](O)[C@H]2O)[C@@H](O)[C@H](O)[C@H]1O` [Crocin Ii], for which, in experiment [1], the “NHEJ repair efficiency (log10)” value is -0.0199. Further, the “HR repair efficiency (log10)” value in experiment [2] amounted to 0.0485.

As to `C[C@H]1[C@H](OC(=O)CCC(=O)O)O[C@@H]2O[C@@]3(C)CC[C@H]4[C@H](C)CC[C@@H]1[C@@]24OO3` [Artesunate], the “NHEJ repair efficiency (log10)” value in experiment [1] was -0.0268. In addition, the “HR repair efficiency (log10)” value in experiment [2] was -0.241.

With `c1ccc2c(c1)OC1c3ccccc3OCC21` (stereo unspecified) [Pterocarpan], the “NHEJ repair efficiency (log10)” value in experiment [1] was 0.112. The “HR repair efficiency (log10)” value in experiment [2] is -0.0555.

As for `C[C@H]1[C@H](C)CC[C@]2(C(=O)O)CC[C@]3(C)C(=CC[C@@H]4[C@@]5(C)C[C@@H](O)[C@H](O)[C@@](C)(CO)[C@@H]5[C@H](O)C[C@]43C)[C@H]12` [Madecassic acid], in experiment [1], the “NHEJ repair efficiency (log10)” value was 0.0926. Besides, in experiment [2], the “HR repair efficiency (log10)” value turned out to be 0.143.

In the case of `O=C1O[C@H]2[C@@H]3OC(=O)c4cc(O)c(O)c(O)c4-c4c(O)c(O)c5oc(=O)c6c(c(O)c(O)c7oc(=O)c4c5c76)-c4c(cc(O)c(O)c4O)C(=O)OC[C@H]3OC(O)[C@@H]2OC(=O)c2cc(O)c(O)c(O)c2-c2c1cc(O)c(O)c2O` (mixture of isomers) [Punicalagin], the “NHEJ repair efficiency (log10)” value in experiment [1] is -0.0664. Moreover, in experiment [2], the “HR repair efficiency (log10)” value is -0.254.

Consider `O=c1c(O[C@@H]2O[C@H](CO)[C@H](O)[C@H](O)[C@H]2O)c(-c2ccc(O)c(O)c2)oc2cc(O)cc(O)c12` [Hyperoside], for which the “NHEJ repair efficiency (log10)” value in experiment [1] is 0.0115. In addition, the “HR repair efficiency (log10)” value in experiment [2] was -0.00424.

`O=C(O)c1cc(O)c2c(c1)[C@H]([C@H]1c3cc(C(=O)O)cc(O)c3C(=O)c3c(O[C@@H]4O[C@H](CO)[C@@H](O)[C@H](O)[C@H]4O)cccc31)c1cccc(O[C@@H]3O[C@H](CO)[C@@H](O)[C@H](O)[C@H]3O)c1C2=O` [Sennoside A]: the “NHEJ repair efficiency (log10)” value in experiment [1] worked out at 0.0438. Moreover, the “HR repair efficiency (log10)” value in experiment [2] came out at 0.131.

Consider `CN[C@@H](C)[C@H]1[C@H](O)C[C@@]2(C)[C@@H]3CC[C@H]4C(C)(C)[C@@H](NC)CC[C@@]45C[C@@]35CC[C@]12C` [Cyclovirobuxine D], for which, in experiment [1], the “NHEJ repair efficiency (log10)” value was -0.023. Also, the “HR repair efficiency (log10)” value in experiment [2] is 0.0389.

On to `CC1(C)C=Cc2c(ccc3c2OC[C@@H](c2ccc(O)cc2O)C3)O1` [Glabridin], for which the “NHEJ repair efficiency (log10)” value in experiment [1] was -0.0493. Further, the “HR repair efficiency (log10)” value in experiment [2] is -0.0637.

As to `O=c1c(-c2ccc(O[C@@H]3O[C@H](CO)[C@@H](O)[C@H](O)[C@H]3O)cc2)coc2cc(O)cc(O)c12` [Sophoricoside], the “NHEJ repair efficiency (log10)” value in experiment [1] came out at 0.185. The “HR repair efficiency (log10)” value in experiment [2] worked out at 0.0013.

As for `C=C1C[C@@]23CC[C@H]4[C@@](C)(CCC[C@@]4(C)C(=O)O[C@@H]4O[C@H](CO)[C@@H](O)[C@H](O)[C@H]4O)[C@@H]2CC[C@]1(O[C@@H]1O[C@H](CO)[C@@H](O)[C@H](O)[C@H]1O)C3` [Rubusoside], the “NHEJ repair efficiency (log10)” value in experiment [1] worked out at 0.0726. The “HR repair efficiency (log10)” value in experiment [2] came out at 0.0779.

(Values after the supplement of paper PMC7380943.)
